Laboratory results from PubChem BioAssay (EPA / NIEHS).
Results filed as inconclusive are left out. Activity calls are given as the source filed them. Rule for the calls: active = hit-call score of the fitted dose curve at least 0.9, where 1 is the maximum; inconclusive = response in the unintended direction; inactive = score below 0.9.

test: ACEA_ER_AUC_viability: ACEA Biosciences xCELLigence Real-Time Cell Analysis on Estrogen Receptor Agonism for Viability (AID 2283782);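 note: continuous compound exposure with impedance area under curve over 80 h; hit means loss of impedance signal meaning reduced cell growth or viability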
In short: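 T-47D; phenol red-free RPMI1640 + 10% CS-FBS; 8 conc., 1:4 serial, max 100 uM final, ≤0.5% DMSO; n = 2; continuous exposure; impedance monitored to 80 h post-dose; AUC vs DMSO.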

Row | Compound | outcome | AC50
1 | COc1ccc(N)c([N+](=O)[O-])c1 | inactive | 
2 | COC(=O)c1cccnc1 | inactive | 
3 | C=C(C#N)C(=O)OCC |  | 78.9 µM (active)
4 | CN(C)C(=S)SC(=S)N(C)C |  | 90.3 µM (active)
5 | CCCC[P+](CCCC)(CCCC)CCCC |  | 91.7 µM (active)
6 | COc1ccc(CCC(C)=O)cc1 | inactive | 
7 | C[C@H]1C[C@@H](O)CC(C)(C)C1 |  | 50 µM (active)
8 | CC(C)CC(C)CC(O)CC(C)C (stereo not given) | inactive | 
9 | C=CC(=O)OCCC#N |  | 66.7 µM (active)
10 | C=C(C)C(=O)OCCOC1CC2CC1C1C=CCC21 (stereo not given) |  | 48.6 µM (active)
11 | CCN(CCC#N)c1ccc(N=Nc2ccc([N+](=O)[O-])cc2)cc1 | inactive | 
12 | CC=CC=CCOC(=O)C(C)C |  | 76.8 µM (active)
13 | ClC(c1ccccc1)(c1ccccc1)c1ccccc1 |  | 82.6 µM (active)
14 | Cc1ccc(OC(=O)c2ccccc2O)cc1 |  | 50 µM (active)
15 | CCCCCCCCCC(C)C=O (stereo not given) | inactive | 
16 | C=CCCC(=O)/C=C/C1C(C)=CCCC1(C)C (stereo not given) |  | 68.8 µM (active)
17 | COC(=O)c1ccc([N+](=O)[O-])cc1 |  | 80.2 µM (active)
18 | O=CN1CCOCC1 | inactive | 
19 | O=C(O)c1cccnc1C(=O)O | inactive | 
20 | CC(C)(CO)[C@@H](O)C(=O)NCCC(=O)O | inactive | 

Row | Compound | outcome | AC50
21 | Oc1c(Cl)cc(Cl)c(Cl)c1Cc1c(O)c(Cl)cc(Cl)c1Cl |  | 5.27 µM (active)
22 | Nc1ccc2c(O)cc(S(=O)(=O)O)cc2c1 | inactive | 
23 | CC(=O)C(C)O (stereo not given) | inactive | 
24 | C=C(C)C1CC=C(C)C(=O)C1 (stereo not given) |  | 68.2 µM (active)
25 | COC(=O)c1ccc(OC)cc1 | inactive | 
26 | C=Cc1ccncc1 |  | 37.3 µM (active)
27 | CC(=O)C1(C)CC2=C(CCCC2(C)C)CC1C (stereo not given) |  | 50 µM (active)
28 | CCC(C)=O | inactive | 
29 | COc1ccccc1[N+](=O)[O-] | inactive | 
30 | CCCCCC(=O)CC | inactive | 
31 | CC1(C)COCN1 |  | 32.1 µM (active)
32 | CCOC(=O)CCc1ccccc1 | inactive | 
33 | COC(=O)C=C(C)CCC=C(C)C | inactive | 
34 | C=C(C)C(=O)OCCOCCOCCOC(=O)C(=C)C | inactive | 
35 | COC(CC(C)CCCC(C)(C)O)OC (stereo not given) | inactive | 
36 | CCCN(CCC)S(=O)(=O)c1ccc(C(=O)O)cc1 | inactive | 
37 | OCCCCC(O)CO (stereo not given) | inactive | 
38 | CC(C)=CCCC(C)CC(=O)O (stereo not given) | inactive | 
39 | CN(C)C(=O)Nc1ccc(Oc2ccc(Cl)cc2)cc1 | inactive | 
40 | NCC1CCCC(CN)C1 (stereo not given) | inactive | 
